Inconclusive results are not listed. Activity calls are given as the source filed them. The call rests on the fitted dose curve; in most records, active means well fitted curve in the direction sought with a large enough effect; inconclusive means small, poorly fitted or top-dose-only effect, or another doubt; inactive means no such curve, though single readings can be large; an effect the other way counts as inactive or inconclusive.

A short description of experiment [1]: Cytotoxicity qHTS for assessment of Hepg2 cells membrane integrity screened against the NCATS CANVASS Library (AID 1347387). To be noted: HepG2 LDH release (CytoTox-ONE) fluorescence, 5 h; series mostly up to 91.4 µM. A digest of the protocol:
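Fluorescence proportional to lysed-cell number, from LDH leaking out of HepG2 cells exposed 5 hr at 37C to 0.59 nM - 46 uM compound (11-point qHTS), is measured after 10 min with CytoTox-ONE.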
On the technique in general: Quantitative high-throughput screening tests each substance at several concentrations.

Experiment [2] in a line: qHTS for Activators of p53 Stress Response Pathway screened against the NCATS CANVASS Library (AID 1347388). To be noted: p53RE-bla HCT-116, beta-lactamase reporter, 16 h; series mostly up to 91.4 µM. An excerpt:
(§1) Natural products and their derivatives continue to be wellsprings of nascent therapeutic potential. However, many laboratories have limited resources for biological evaluation, leaving their previously isolated or synthesized compounds largely or completely untested. To address this issue, the Canvass library of natural products was assembled (https://tripod.nih.gov/canvass), in collaboration with academic and industry researchers, for quantitative high-throughput screening (qHTS) across a diverse set of cell-based and biochemical assays. […] The library was formatted into 1536-well plates and evaluated in 50 qHTS (in an 11-pnt concentration series) bioassays with broad scope of disease-relevant mechanisms. The resulting data set from 50 different assays was then systematically analyzed to identify overall trends and specific natural products with interesting biological activities. […] The activation of the report gene under culture conditions can be detected by fluorescence intensity. […]
p53-screen protocol: 1. […] The fluorescence readout was obtained using the EnVision microplate reader (PerkinElmer) equipped with a 405 nm excitation and 460 nm and 530 nm emission filters. The ratio of 460 nm / 530 nm readout was calculated and used for data analysis. […]

The nature of experiment [3]: qHTS assay for small molecule disruptors of mitochondrial membrane potential screened against the NCATS CANVASS Library (AID 1347389). To be noted: HepG2 mitochondrial membrane potential, m-MPI red/green ratio, 1.5 h; series mostly up to 91.4 µM.
Text: as §1, with “In response to mitochondrial depolarization,” for “The activation of”, “red-to-green” for “report gene under culture conditions can be detected by”, “ratio decreases.” for “intensity.”
Mitochondrial membrane potential protocol: 2,000 HepG2 cells in 5 uL/well were dispensed into black, clear-bottom 1536-well plates using a Multidrop Combi (Thermo Scientific) dispenser. […] Fluorescence intensity (490nm excitation and 535nm emission for monomers; and 540nm excitation and 590nm emissions for aggregates) was measured using an Envision plate reader.

Experiment [4] is described as follows: Secretion counterscreen for inhibitors of the SERCaMP assay screened against the NCATS CANVASS Library (AID 1347390). The note with it: SH-SY5Y constitutive GLuc secretion, luminescence, 20 h; series mostly up to 76.6 µM. A digest of the protocol: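 Counterscreen identifying compounds that disrupt secretion, using SH-SY5Y cells with a constitutively secreted Gaussia luciferase reporter. A 20 h compound exposure (top 77 uM) precedes luminescent detection with coelenterazine.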

The nature of experiment [5]: qHTS for activators of Nrf2/ARE signaling pathway screened against the NCATS CANVASS Library (AID 1347391). The note with it: ARE-bla HepG2, beta-lactamase reporter, 16 h; series mostly up to 91.4 µM. A digest of the protocol: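 Cells carrying an ARE-driven beta-lactamase reporter (HepG2 background) are dosed for 16 h, then stained with CCF4. Cell viability in the same wells is measured by CellTiter-Glo luminescence.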

A short description of experiment [6]: qHTS for activators of dead-cell proteases activity screened against the NCATS CANVASS Library (AID 1347392). The note with it: HepG2 cytotoxicity, dead-cell protease luminescence, 5 h; series mostly up to 91.4 µM. A digest of the protocol: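 Compounds are pin-transferred onto attached HepG2 cells, giving 11 final concentrations. After 5 h at 37C, AAF-aminoluciferin reagent is added and luminescence is recorded at room temperature.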

Experiment [7] can be described thus: Vero-766 cells viability qHTS against the NCATS CANVASS Library: Counterscreen for Zika virus inhibition assay (AID 1347394). The note with it: Vero 766 viability, CellTiter-Glo luminescence, 72 h; series mostly up to 91.4 µM. In short, it runs like this:
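This cytotoxicity counterscreen uses African green monkey Vero 766 cells in the absence of Zika virus. Compounds are incubated with cells for 72 h, and ATP-based luminescence reports viability.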

Experiment [8] in a line: qHTS for inhibitors of Wild type Zika virus screened against the NCATS CANVASS Library (AID 1347396). The note with it: Vero cells, Zika virus CPE, CellTiter-Glo, 72 h; series mostly up to 91 µM. In short, it runs like this: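 Luminescent CellTiter Glo read-out of virus-induced cytotoxicity, 72 h post-infection, in Vero 766 cells. Compounds were tested at 11 concentrations; uninfected, vehicle-treated wells defined 100% inhibition.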

Experiment [9] in a line: qHTS for inhibitors of ER calcium dysfunction: SERCaMP assay screened against the NCATS CANVASS Library (AID 1347393). To be noted: SH-SY5Y GLuc-SERCaMP (Gaussia luciferase released on ER calcium loss) secretion, thapsigargin, luminescence. In short, it runs like this: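 Thapsigargin-induced ER calcium depletion drives GLuc-SERCaMP secretion from SH-SY5Y cells; compounds given 16 h beforehand were scored by lowered coelenterazine luminescence after 4 h challenge.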

Experiment [10] in a line: Viability qHTS for inhibitors of the SERCaMP assay screened against the NCATS CANVASS Library (AID 1347400). To be noted: SH-SY5Y SERCaMP cells viability, CellTiter-Glo, 48 h; series mostly up to 183 µM. A digest of the protocol: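 Cytotoxicity counter-screen: ATP content (CellTiter-Glo luminescence) of SH-SY5Y-GLuc SERCaMP MJH297 cells after 48 h at 37C with compounds in an 11-point qHTS series.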

In the case of `COc1ccc2[nH]cc(CCN)c2c1`, the compound was classed as inactive in [1], in experiment [2], in experiment [3], in [4], in [5] and in experiment [6]. Besides, the compound was classed as inactive in experiment [7] and in experiment [8].

Turning to `O=C1C[C@@H]2OCC=C3CN4CC[C@]56c7ccccc7N1[C@H]5[C@H]2[C@H]3C[C@H]46`, the compound was called inactive in [1], in experiment [2], in experiment [3], in experiment [4], in experiment [5] and in experiment [6]. For the same compound, the call in [7], in experiment [8] and in [10] was inactive. In experiment [9], the Potency is 59.6 µM (active).
